Screens from PubChem.
IDE exosite inh: exo-site inhibitors of human IDE, primary screen, biochemical, fluorescence anisotropy, probe displacement; AID 1259349, 2017; hit rate 6.3% among 17,000; z-score at 20 µM; purified IDE, FL-6b probe fluorescence polarization; stronger effect = lower value; Insulin-degrading enzyme (Homo sapiens), P14735;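 active = z-score of -3 or lower, meaning strong loss of probe binding signal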;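 note: His-tagged human IDE residues 42-1019 made in E. coli with 30 nM FL-6b probe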
* = called active by the depositor; ! = a repeat was not active. Many of the other results were omitted from the sample, so hits are more common in it than they were.

SMILES | IDE exosite inh
O=C(Nc1ccc(F)cc1)N1CC(=O)N2[C@H](CO)[C@@H](c3ccc(C#Cc4ccc(F)cc4)cc3)[C@@H]2C1 | 0.95
COc1ccc2c3c([nH]c2c1)[C@@H](CO)N(Cc1ccccc1F)CC31CCN(C(=O)C2CC2)CC1 | -3.6*
O=C(c1ccc(F)cc1)N1C[C@@H]2N[C@H](C1)C2c1ccc(-c2ccc(F)cc2)cc1 (some centres not stated) | 3.9
O=C(NC1CCCCC1)N1CC(=O)N2[C@H](C1)[C@H](c1ccc(-c3ccncc3)cc1)[C@@H]2CO | -0.15
C[C@@H]1CN([C@@H](C)CO)C(=O)c2cc(N(C)C)ccc2O[C@@H](C)CCCCO[C@@H]1CN(C)S(=O)(=O)c1cn(C)cn1 | 0.59
O=C(C1CC1)N1CC(=O)N2[C@H](CO)[C@H](c3ccc(C#CCc4ccccc4)cc3)[C@H]2C1 | -0.86
COc1ccccc1NC(=O)N1CCCCN2[C@H](CO)[C@H](c3ccc(-c4cccc(C#N)c4)cc3)[C@H]2C1 | -1.1
CC(=O)N(C[C@@H]1N[C@@H](CO)[C@H]1c1ccc(-c2ccc(F)cc2)cc1)C(C)C | 2.3
COCC(=O)N1CC2(CCN(Cc3ccccc3)CC2)c2c([nH]c3cc(OC)ccc23)[C@H]1CO | -0.77
O=C(O)C[C@@H]1C[C@H]2c3cc(NC(=O)Nc4ccc(C(F)(F)F)cc4)ccc3O[C@H]2[C@H](CO)O1 | 0.66
CC(C)[C@@H]1C(=O)N[C@H](c2cccc(Cl)c2)CC=CC[C@@H](C)Oc2ccccc2C(=O)N1C (mixture of isomers) | 1
COc1ccc(-c2ccc(C3[C@H]4CNC[C@@H]3N4S(=O)(=O)Cc3ccccc3)cc2)cc1 (some centres not stated) | 0.067
C[C@@H]1CCCCO[C@@H](CN(C)C(=O)Nc2ccccc2)[C@H](C)CN([C@H](C)CO)C(=O)c2cc(NC(=O)Nc3ccccc3)ccc2O1 | -0.54
CCC(=O)N1CCCCN2[C@H](CO)[C@@H](c3ccc(C#Cc4ccccc4F)cc3)[C@H]2C1 | 1.8
O=C(c1ccncc1)N1CC(=O)N2[C@@H](CO)[C@H](c3ccc(-c4ccccc4F)cc3)[C@@H]2C1 | -4.8*
CO[C@H]1CN(C)C(=O)c2ccc(NC(=O)c3cccc(F)c3)cc2OC[C@@H](C)NC[C@@H]1C | 1.2
O=C(NC1CCCC1)N1CC(=O)N2[C@@H](CO)[C@H](c3ccc(-c4cccnc4)cc3)[C@@H]2C1 | -4.9*
O=C(Nc1ccccc1)N1CCCCN2[C@@H](CO)[C@H](c3ccc(C4=CCCCC4)cc3)[C@@H]2C1 | 4.5
CCCN1[C@H](CO)[C@H](c2ccc(-c3ccccc3F)cc2)[C@@H]1CNC(=O)C1CCC1 | -2
CO[C@@H]1CN(C)C(=O)c2cc(NC(=O)c3cnccn3)ccc2OC[C@H](C)NC[C@H]1C | -0.012
CC(=O)N1CCCCN2[C@H](CO)[C@@H](c3ccc(C#Cc4ccccc4F)cc3)[C@H]2C1 | -5.2*
O=C(C[C@@H]1C[C@H]2c3cc(NS(=O)(=O)c4ccccc4)ccc3O[C@H]2[C@H](CO)O1)NCC(F)(F)F | -0.3
CCCNC(=O)N1CC2(C1)[C@@H](c1ccccc1)[C@H](CO)N2CC1CCOCC1 | -0.035
O=C(C[C@H]1C=C[C@H](NC(=O)Nc2ccc3c(c2)OCO3)[C@@H](CO)O1)NCCCN1CCOCC1 | -0.18
CNC[C@@H]1OCCCC[C@@H](C)Oc2ccc(NS(=O)(=O)c3ccc(F)cc3)cc2C(=O)N([C@@H](C)CO)C[C@H]1C | 0.19
SMILES | IDE exosite inh
COCC#Cc1ccc([C@@H]2[C@H](CO)N3CCCCN(S(=O)(=O)c4ccccc4F)C[C@@H]23)cc1 | -4.5*
O=C(CN1CCOCC1)N1CCCCN2[C@H](CO)[C@@H](c3ccc(C#Cc4ccccc4)cc3)[C@@H]2C1 | -6.2*
O=C(C1CCCCC1)N1CC(=O)N2[C@H](CO)[C@@H](c3ccc(C#Cc4cccc(F)c4)cc3)[C@H]2C1 | -0.72
CCCC(=O)Nc1ccc2c(c1)C(=O)N(C)C[C@H](OC)[C@@H](C)CN(Cc1ccc(F)cc1)[C@H](C)CO2 | 0.18
CC(C)CC#Cc1ccc([C@H]2[C@@H](CO)N3C(=O)CN(C(=O)c4ccccn4)C[C@@H]23)cc1 | 0.023
CCCC(=O)N1CC2(C1)CN(Cc1cccnc1)[C@H](CO)c1[nH]c3cc(OC)ccc3c12 | -3.1*
COc1ccc2c3c(n(C)c2c1)[C@H](CO)N(C)CC31CCN(C(=O)c2cccnc2)CC1 | -0.19
O=C(c1cccnc1)N1CC(=O)N2[C@H](CO)[C@@H](c3ccc(/C=C/c4ccccc4)cc3)[C@@H]2C1 | -4.3*
COCC(=O)N1CCC2(CC1)CN(Cc1ccccc1Cl)[C@H](CO)c1[nH]c3cc(OC)ccc3c12 | -1.8
O=C(c1cnccn1)N1CC(=O)N2[C@H](CO)[C@H](c3ccc(-c4ccc(F)cc4)cc3)[C@@H]2C1 | 3.5
O=C(C[C@H]1CC[C@@H]2NC[C@@H](O)COC[C@H]2O1)NCCc1ccncc1 | 0.36
O=C1C[C@@H](c2ccccc2)C(=O)N[C@H](c2ccc3c(c2)OCO3)C/C=C\C[C@@H](c2ccc(F)cc2)N1 | 1.4
CCC(=O)N1CC2(C1)[C@@H](c1ccccc1)[C@@H](CO)N2CC1CC1 | 1.3
CCc1cnc(N2[C@H](C#N)[C@@H](c3ccccc3C3=CCCC3)[C@@H]2CO)s1 | 3.1
COc1ccccc1-c1ccc([C@H]2[C@@H](CO)N(C(=O)NC(C)C)[C@H]2C#N)cc1 | -16*
O=C(c1cccnc1)N1CC(=O)N2[C@@H](CO)[C@@H](c3ccc(-c4cccnc4)cc3)[C@@H]2C1 | 2.6
COCC(=O)NC[C@@H]1[C@H](c2ccc(C3=CCCC3)cc2)[C@@H](CO)N1C(C)=O | 4.1
OC[C@@H]1[C@@H](c2ccc(C#Cc3cccnc3)cc2)[C@@H]2CN(Cc3ccccc3F)CCCCN12 | -0.035
O=C(Nc1ccc(F)cc1)N1CC(=O)N2[C@H](CO)[C@H](c3ccc(C#Cc4cccnc4)cc3)[C@H]2C1 | 0.58
CN(C)CC(=O)N1CCCCN2[C@H](C1)[C@@H](c1ccc(/C=C/c3ccccc3)cc1)[C@@H]2CO | -5.9*
C/C=C/c1ccc([C@@H]2[C@@H](CO)N3C(=O)CN(Cc4ccc(C)cc4)C[C@@H]23)cc1 | 1.2
CCCNC(=O)C[C@H]1CC[C@@H]2[C@H](COC[C@@H](O)CN2Cc2ccncc2)O1 | -0.15
Cc1ccccc1-c1ccc([C@H]2[C@H]3CN(C(=O)Nc4ccccc4)CCCCN3[C@H]2CO)cc1 | 0.8
COc1ccccc1-c1ccc([C@H]2[C@@H](CO)N3CCCCN(C(=O)NC4CCCC4)C[C@H]23)cc1 | -19*
CCCC(=O)N1CCC2(CC1)CN(Cc1ccc(Cl)cc1)[C@@H](CO)c1[nH]c3cc(OC)ccc3c12 | -1.7
Cc1ccccc1-c1ccc(C2[C@@H]3CN(C(=O)c4ccc(F)cc4)C[C@H]2N3)cc1 (some centres not stated) | -10*!
